Data: PubChem BioAssay
Where “and” joins values, the source holds several entries; their conditions need not be identical. Equal entries are not always repeated. Inconclusive results are not listed. Calls of active or inactive are those of the source. Cut-off not given; nearly all actives show AC50 up to about 26 µM.

Test: JHH-DIPG-1 glioma cell viability, MIPE5.0 library, CellTiter-Glo luminescence, qHTS (AID 1347067);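 further: cells exposed to compound for 48 hours before readout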
Conditions: JHH-DIPG-1 glioma viability, CellTiter-Glo ATP luminescence
With `CCCc1cc(C(=O)N[C@H](Cc2ccc(-c3cccc(OC(F)(F)F)c3)nc2)C(=O)N[C@@H]2CCNC2)sc1C` the AC50 was 10.5 µM (active).
In the case of `CCN(CC)CCNc1ccc(C)c2sc3ccccc3c(=O)c12`, the AC50 is reported as 18.6 µM (active).
For `COCCNCc1ccc(-c2cc3nccc(Oc4ccc(NC(=O)C5(C(=O)Nc6ccc(F)cc6)CC5)cc4F)c3s2)nc1`, the AC50 was 8.33 µM (active).
In the case of `Nc1nc(N)c2nc(-c3cccc(Cl)c3)c(N)nc2n1`, the AC50 is reported as 16.6 µM (active).
With `CCCCNc1ncc2c(-c3ccc(CN4CCN(C)CC4)cc3)cn(C3CCC(O)CC3)c2n1` (centres undefined) the AC50 was 3.32 µM (active) and 2.95 µM (active).
With `O=C(c1ccc(Nc2nc(C3CC3)cn3c(-c4cn[nH]c4)cnc23)c(F)c1)N1CCOCC1` the AC50 was 2.63 µM (active).
With `COc1cc(OC)cc(N2CCN(C(=O)Nc3nc4cc(F)ccc4nc3OC)CC2)c1` the AC50 was 1.32 µM (active).
For `Cn1nccc1Nc1nccc(-c2ccn([C@H](CO)c3ccc(Cl)c(F)c3)c(=O)c2)n1`, the AC50 was 1.48 µM (active).
In the case of `COc1ccc(-c2cc(C(O)C3CCCCN3)c3ccccc3n2)cc1` (centres undefined), the AC50 is reported as 7.42 µM (active).
For `CCOC(=N)c1nc2ccc3ncnc(Nc4cc(F)c(F)cc4Cl)c3c2s1`, the AC50 was 14.8 µM (active).
With `COc1cc(C(=O)O)ccc1NC(=O)[C@@H]1N[C@@H](CC(C)(C)C)[C@](C#N)(c2ccc(Cl)cc2F)[C@H]1c1cccc(Cl)c1F` the AC50 was 11.8 µM (active).
With `O=C(NOCCO)c1cc(CN2OCCCC2=O)c(F)c(F)c1Nc1ccc(I)cc1F` the AC50 was 0.148 µM (active).
With `CCc1nc(C(N)=O)c(Nc2ccc(N3CCC(N4CCN(C)CC4)CC3)c(OC)c2)nc1NC1CCOCC1` the AC50 was 0.934 µM (active).
With `CC(C)Nc1cc(-c2c[nH]c(C(=O)N[C@H](CO)c3cccc(Cl)c3)c2)c(Cl)cn1` the AC50 was 1.66 µM (active).
For `CN1CCN(c2ccc3nc(-c4cc(C(C)(C)C)c(OCCCC(=O)NCCCN=[N+]=[N-])c(C(C)(C)C)c4)[nH]c3c2)CC1`, the AC50 was 11.8 µM (active).
In the case of `C[C@@H]1COCCN1c1cc(=O)n2c(n1)N(Cc1cncc(Cl)c1)[C@H](C(F)(F)F)CC2`, the outcome is reported as “inactive”.
In the case of `Nc1nc2cc(-c3ccc4ncc(C(=O)N5CCOCC5)n4c3)ccc2o1`, the AC50 is reported as 10.5 µM (active).
For `CC1=C(c2ccc(O)cc2)[C@H](c2ccc(OCCN3CCCCC3)cc2)Oc2cc(O)ccc21`, the outcome was “inactive”.
In the case of `CC(C)(O)CS(=O)(=O)Nc1ccc2c(c1)CCN(C(=O)COc1cccnc1)C2`, the AC50 is reported as 0.0468 µM (active).
For `CCc1cc(C(N)=O)ccc1-n1nc(C(C)C)c2c(-n3cnc(-c4cnn(C)c4)c3)ccnc21`, the AC50 was 3.32 µM (active).
For `CCN(CC)CCNC(=O)c1c(C)[nH]c(/C=C2/C(=O)Nc3ccc(-c4csc(-c5ccccc5)n4)cc32)c1C`, the AC50 was 2.95 µM (active).
In the case of `CC[C@@H](C)Nc1cc(C(=O)NC2CC3CC[C@@H](C2)N3c2ccc(C(=O)C3CC3)cn2)c(C)cc1C(N)=O` (some centres undefined), the AC50 is reported as 0.148 µM (active).
In the case of `CC1(C)OCCn2c1nc1c(N3CCOCC3)nc(-c3cnc(N)nc3)nc12`, the AC50 is reported as 1.32 µM (active).
With `CCCCCCCOc1ccc(CCC(N)(CO)CO)cc1C(F)(F)F` the AC50 was 8.33 µM (active).
With `O=C(/C=C\n1cnc(-c2cc(C(F)(F)F)cc(C(F)(F)F)c2)n1)N1CC(F)(F)C1` the AC50 was 9.34 µM (active).
For `NS(=O)(=O)Oc1ccc2c3c(c(=O)oc2c1)CCCCC3`, the outcome was “inactive”.
In the case of `CCOc1ccc(-n2c([C@@H](C)N(Cc3cccnc3)C(=O)Cc3ccc(F)c(C(F)(F)F)c3)nc3ncccc3c2=O)cc1`, the outcome is reported as “inactive”.
With `CC(C)(C)C(=O)N1N=CC[C@H]1c1ccccc1` the outcome was “inactive”.
For `O=C(COCC(=O)N1CCN(C(c2ccccc2)c2ccccc2)CC1)Nc1ccc(Cl)cc1C(=O)O`, the outcome was “inactive”.
In the case of `COc1ccccc1C(=O)Nc1cc2c(cc1N1CCNC[C@H]1C)n(C)c(=O)n2C`, the outcome is reported as “inactive”.
With `Cc1ccc(NC(=O)c2ccc3c(c2)OCCO3)cc1NC(=O)c1ccc2nc(OCCN3CCCC3)ccc2c1` the AC50 was 0.204 µM (active).
In the case of `CC1Oc2cc(cnc2N)-c2c(nn(C)c2C#N)CN(C)C(=O)c2ccc(F)cc21` (centres undefined), the outcome is reported as “inactive”.
For `O=C(CCCc1ccc2cccnc2n1)NCc1cc(-c2ccc(F)c(C(F)(F)F)c2)no1`, the outcome was “inactive”.
In the case of `CNS(=O)(=O)Nc1nccc(Cc2c(C)c3ccc(Oc4ncccn4)cc3oc2=O)c1F`, the AC50 is reported as 1.05 µM (active).
With `CC(=O)Nc1cc(Oc2ccc3c(nc(Nc4ccc(F)cc4F)n3C)c2C)ccn1` the AC50 was 0.525 µM (active).
With `O=C(NCc1ccc(S(=O)(=O)c2cccc(C(F)(F)F)c2)cc1)c1cnc2[nH]ncc2c1` the AC50 was 0.0148 µM (active).
With `COc1ccc(N(C)c2nc(C)nc3ccccc23)cc1` the AC50 was 0.0105 µM (active).
In the case of `O=c1cc(N2CCOCC2)oc2c(-c3ccc4c(c3)OCCO4)csc12`, the AC50 is reported as 7.42 µM (active).
With `CC(C)NC(=O)C1CCC(n2c(NC(=O)c3ccc(F)cc3)nc3ccc(CN4CCC(C(C)(C)O)CC4)cc32)CC1` (centres undefined) the outcome was “inactive”.
